Results filed as inconclusive are left out. For part of these data: Results with a measured potency or affinity are listed apart. Calls of active or inactive are those of the source. Rule as the data show it, unless noted: active = inhibition above about 80%; inactive = the rest.
Legend:
[1] = rescue of PC12 cells from polyQ htt toxicity – LDH release (AID 1610); settings: PC12 mutant huntingtin toxicity, final LDH at 4 uM, stronger effect = lower value
[2] = growth inhibition, single agent or in combination, cell-based, chromothripsis tumors, cisplatin or BGB combos (AID 1671449); settings: LFS_MB_P medulloblastoma cells;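 also: cells exposed for 96 hours; 0% = vehicle DMSO and 100% = killing by high DMSO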
[3] = growth inhibition, single agent and combos, cell-based, chromothripsis tumors, cisplatin or BGB combos (AID 1671450); settings: HDN33 neuroblastoma cells, stronger effect = higher value;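 also: cells exposed to compound for four days; 0% = vehicle DMSO and 100% = cell killing by high DMSO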
[4] = growth inhibition, single agents and combos, LFS_MB_1R, cell-based, cisplatin or BGB combos, synergistic combos for chromothripsis tumors (AID 1671452); settings: LFS_MB_1R medulloblastoma cells, stronger effect = higher value;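 also: cells exposed for 96 hours before readout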
[5] = growth inhibition, single agents and combos, HTB85, cell-based, BGB or cisplatin IC20 combos, synergistic combos for chromothripsis tumors (AID 1671453); settings: HTB85 osteosarcoma cells, drug combinations, stronger effect = higher value;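 also: cells exposed for 96 hours before readout; 0% = vehicle DMSO and 100% = high DMSO killing control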
[6] = growth inhibition, single agents and combos, CRL2098, cell-based, BGB or cisplatin IC20 combos, synergistic combos for chromothripsis tumors (AID 1671454); settings: CRL2098 osteosarcoma cells, drug combinations, stronger effect = higher value;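 also: cells exposed for 96 h before readout; 0% = vehicle DMSO and 100% = killing by high DMSO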
[7] = growth inhibition, single agents and combos, HD-MB03, cell-based, BGB or cisplatin IC20 combos, synergistic combos for chromothripsis tumors (AID 1671455; in the data active = inhibition above about 83%;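 also: 0% = vehicle DMSO and 100% = high DMSO as cytotoxic control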); settings: HD-MB03 medulloblastoma cells, stronger effect = higher value
[8] = growth inhibition, single agents and combos, UWB1.289, cell-based, BGB or cisplatin combos, synergistic combos for chromothripsis tumors (AID 1671456); settings: UWB1.289 ovarian carcinoma cells, stronger effect = higher value;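 also: cells exposed to compound for four days; 0% = vehicle DMSO and 100% = killing by high DMSO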
[9] = growth inhibition, single agents and combos, LFS_MB_2R, cell-based, cisplatin combos, synergistic combos for chromothripsis tumors (AID 1671457); settings: LFS_MB_2R medulloblastoma cells, stronger effect = higher value;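 also: cells exposed to compound for four days before readout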
[10] = growth inhibition, MDA-MB-436, cell-based, BGB or cisplatin combos, synergistic combos for chromothripsis tumors (AID 1671458; call rule not given here;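 also: cells exposed for 96 hours; 0% = vehicle DMSO and 100% = killing by high DMSO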); settings: MDA-MB-436 breast carcinoma growth inhibition, drug combinations, stronger effect = higher value
[11] = UWB1.289_BRCA1 ovarian cancer growth, cell-based, BGB or cisplatin combinations (AID 1671459); settings: UWB1.289 BRCA1 ovarian carcinoma, drug combinations, stronger effect = higher value
[12] = drug combination toxicity in non-malignant astrocytes – cell-based, BGB or cisplatin IC20 combos, cytotoxicity control for chromothriptic childhood tumor combination screen (AID 1671460); settings: Human astrocytes, viability inhibition, drug combinations, at 0.5 µM, stronger effect = higher value;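 also: cells exposed to compounds for 96 hours before viability readout; 0% = vehicle and 100% = killing control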
[13] = BT084 cell growth, single and combined drugs, ICGC_MB145, cisplatin and BGB IC40 combos (AID 1671461); settings: BT084 medulloblastoma cells, drug combinations, stronger effect = higher value;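 also: cells exposed to drugs for 96 hours; 0% = vehicle DMSO and 100% = high DMSO full killing control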
[14] = RCMB18 cell growth, single agent and combined, cisplatin and BGB IC40 combos (AID 1671462); settings: RCMB18 medulloblastoma cells, stronger effect = higher value;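 also: cells exposed to compound for four days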
[15] = CRL1545 cell growth, single agent and combined, cisplatin and BGB IC20 combos (AID 1671464); settings: CRL1545 osteosarcoma cells, stronger effect = higher value;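 also: cells exposed to compound for 96 hours before readout; 0% = vehicle DMSO and 100% = high DMSO killing control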
[16] = chitosan synthesis blockers in C. neoformans – flow cytometry, Cibacron Brilliant Red staining (AID 1347148; call rule not given here;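 also: compound exposure lasted three days at 37 degrees C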); settings: Cryptococcus neoformans chitosan, stronger effect = lower value; at 10 µM unless noted
[17] = biological target: Calcium-dependent protein kinase 1 (Plasmodium falciparum (isolate 3D7)) (UniProt P62344); assay: PfCDPK1 kinase inhibitors, biochemical, TCAMS library (AID 1159585; cut-off not given, nearly all actives have IC50 up to about 0.98 µM;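 also: inhibitors leave more ATP so luminescence rises with inhibition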); settings: recombinant PfCDPK1, Kinase-Glo ATP depletion luminescence
[18] = biological target: Plasmodium falciparum protein kinase 6 (PK6, PF3D7_1337100) (UniProt Q8IDW1); assay: PfPK6 kinase inhibitors, biochemical, TCAMS library (AID 1159586; call rule not given here); settings: recombinant PfPK6, Kinase-Glo ATP depletion luminescence
[19] = biological target: Protein kinase 7 (PK7), Plasmodium falciparum 3D7 (PF3D7_0213400) (UniProt Q7YTF7); assay: inhibition of Plasmodium PK7 catalytic activity – biochemical, TCAMS antimalarial set, Kinase-Glo luminescence (AID 1159587; call rule not given here); settings: recombinant PfPK7, Kinase-Glo ATP depletion luminescence
[20] = biological target: Calcium-dependent protein kinase 4 (Plasmodium falciparum (isolate 3D7)) (UniProt Q8IBS5); assay: PfCDPK4 kinase inhibitors, biochemical, TCAMS library (AID 1159588; cut-off not given, nearly all actives have IC50 up to about 0.91 µM); settings: recombinant PfCDPK4, Kinase-Glo ATP depletion luminescence
[21] = measured here: combination with BGB IC40, at 0.05 µM
[22] = measured here: with BGB IC20 combination, at 0.5 µM
[23] = measured here: with cisplatin IC20 combination, at 0.5 µM
[24] = measured here: combination with cisplatin, at 0.5 µM
[25] = measured here: combination with cisplatin, at 5 µM

Sequence of Calcium-dependent protein kinase 4 (Plasmodium falciparum (isolate 3D7)) (Q8IBS5 whole entry, looked up): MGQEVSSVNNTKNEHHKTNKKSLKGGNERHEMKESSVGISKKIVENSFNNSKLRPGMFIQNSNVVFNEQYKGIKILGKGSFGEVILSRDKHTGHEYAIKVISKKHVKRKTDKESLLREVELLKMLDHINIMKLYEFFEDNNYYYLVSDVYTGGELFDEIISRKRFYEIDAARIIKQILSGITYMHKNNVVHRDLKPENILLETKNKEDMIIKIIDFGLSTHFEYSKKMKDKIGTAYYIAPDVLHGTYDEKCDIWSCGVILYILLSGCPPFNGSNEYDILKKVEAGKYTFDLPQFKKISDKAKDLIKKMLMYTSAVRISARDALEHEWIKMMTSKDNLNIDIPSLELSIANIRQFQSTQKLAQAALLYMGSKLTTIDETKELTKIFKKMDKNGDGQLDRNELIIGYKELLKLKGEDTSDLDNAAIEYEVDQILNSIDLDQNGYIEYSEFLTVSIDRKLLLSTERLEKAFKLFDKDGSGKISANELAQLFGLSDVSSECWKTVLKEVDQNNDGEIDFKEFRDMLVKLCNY
Sequence of Calcium-dependent protein kinase 1 (Plasmodium falciparum (isolate 3D7)) (P62344 whole entry, looked up): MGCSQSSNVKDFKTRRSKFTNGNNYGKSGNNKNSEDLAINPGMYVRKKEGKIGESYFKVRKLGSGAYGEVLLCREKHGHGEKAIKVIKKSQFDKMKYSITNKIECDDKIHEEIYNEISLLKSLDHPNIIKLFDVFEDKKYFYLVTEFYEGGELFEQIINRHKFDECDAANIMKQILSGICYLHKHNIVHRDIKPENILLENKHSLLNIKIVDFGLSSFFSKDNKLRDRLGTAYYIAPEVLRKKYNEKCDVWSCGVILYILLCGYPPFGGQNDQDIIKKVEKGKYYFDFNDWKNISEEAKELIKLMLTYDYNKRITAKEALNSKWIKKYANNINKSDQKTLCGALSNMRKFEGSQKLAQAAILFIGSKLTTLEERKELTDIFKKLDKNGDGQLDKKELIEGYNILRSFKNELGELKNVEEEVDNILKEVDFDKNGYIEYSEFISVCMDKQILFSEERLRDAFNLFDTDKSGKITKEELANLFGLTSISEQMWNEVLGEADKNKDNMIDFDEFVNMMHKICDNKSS
Sequence of Protein kinase 7 (PK7), Plasmodium falciparum 3D7 (PF3D7_0213400) (Q7YTF7 1-343): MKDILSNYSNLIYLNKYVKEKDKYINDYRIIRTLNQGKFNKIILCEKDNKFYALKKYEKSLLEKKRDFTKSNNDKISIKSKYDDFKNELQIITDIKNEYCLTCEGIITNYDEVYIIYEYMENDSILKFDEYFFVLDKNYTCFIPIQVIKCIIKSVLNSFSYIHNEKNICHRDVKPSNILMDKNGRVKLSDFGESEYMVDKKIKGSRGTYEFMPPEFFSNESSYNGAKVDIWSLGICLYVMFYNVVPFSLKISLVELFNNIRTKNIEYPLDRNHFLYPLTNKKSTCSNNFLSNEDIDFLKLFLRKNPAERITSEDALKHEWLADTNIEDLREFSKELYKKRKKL
Sequence of Plasmodium falciparum protein kinase 6 (PK6, PF3D7_1337100) (Q8IDW1 1-305): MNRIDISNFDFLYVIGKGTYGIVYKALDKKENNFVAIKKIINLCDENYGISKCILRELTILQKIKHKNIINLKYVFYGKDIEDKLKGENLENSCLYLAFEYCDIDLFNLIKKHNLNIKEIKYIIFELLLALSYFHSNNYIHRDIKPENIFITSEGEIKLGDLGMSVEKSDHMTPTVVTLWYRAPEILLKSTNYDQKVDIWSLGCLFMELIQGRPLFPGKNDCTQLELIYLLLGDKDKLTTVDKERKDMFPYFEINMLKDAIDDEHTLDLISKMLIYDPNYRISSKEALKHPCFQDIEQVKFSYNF

`CN(C)[C@@H]1C(=O)C(C(N)=O)=C(O)[C@@]2(O)C(=O)C3=C(O)c4c(O)cccc4[C@@](C)(O)[C@H]3[C@H](O)[C@@H]12` showed a normalised LDH release [1] of 0.818.

For `O=C(O)CCCc1ccc(N(CCCl)CCCl)cc1`, the inhibition ([2]; at 0.5 µM, stronger effect = higher value) was -42.9% (inactive), the inhibition ([2]; measured here: combination with BGB IC20, at 0.005 µM) was -28.5% and the inhibition ([2]; measured here: combination with BGB IC40, at 0.005 µM) was -27.3%. For the same compound, the inhibition [2, 21] was -24.4%, the inhibition ([2]; measured here: combination with cisplatin, at 0.5 µM, stronger effect = higher value) was -49.6% and the inhibition ([2]; measured here: combination with cisplatin, at 5 µM, stronger effect = higher value) was -22.6%. For the same compound, the inhibition ([3]; BGB combo, at 5 µM) was -4.28%, the inhibition ([3]; at 0.5 µM) was -4.71% (inactive) and the inhibition ([3]; cisplatin combo, at 5 µM) was -10.3%. The inhibition [3, 22] was -8.37%, the inhibition [3, 23] was 15.9% and the inhibition ([3]; single agent, at 5 µM) was -10.9%. For the same compound, the inhibition ([4]; at 0.5 µM) was 1.38% (inactive), the inhibition [4, 21] was -18.1% and the inhibition [4, 24] was 34.7%. For the same compound, the inhibition [4, 25] was 17.9%, the inhibition ([5]; at 0.5 µM) was -18.7% (inactive) and the inhibition ([5]; measured here: with BGB IC20, at 0.5 µM) was -46.7%. The inhibition ([5]; measured here: with BGB IC20, at 5 µM) was -21.9%, the inhibition ([5]; measured here: with cisplatin IC20, at 0.5 µM) was -11% and the inhibition ([5]; measured here: with cisplatin IC20, at 5 µM) was -8.05%. For the same compound, the inhibition ([5]; single agent, at 5 µM) was -6.46%, the inhibition ([6]; at 0.5 µM) was -43.4% (inactive) and the inhibition ([6]; measured here: combination with BGB at IC20, at 0.5 µM) was -73.2%. For the same compound, the inhibition ([6]; measured here: combination with cisplatin at IC20, at 0.5 µM) was -65.8%, the inhibition ([7]; at 0.5 µM) was -3.23% (inactive) and the inhibition ([7]; measured here: combo with BGB at IC20, at 0.5 µM) was -9.02%. The inhibition ([7]; measured here: combo with cisplatin at IC20, at 0.5 µM) was 0.904%, the inhibition ([8]; at 0.5 µM) was -7.41% (inactive) and the inhibition ([8]; measured here: inhibition with BGB combination, at 0.05 µM) was -22.1%. The inhibition ([8]; measured here: inhibition with cisplatin combination, at 0.05 µM) was -7.19%, the inhibition ([9]; at 0.5 µM) was -24.2% (inactive) and the inhibition [9, 24] was -24.7%. The inhibition [9, 25] was -25.9%, the inhibition ([10]; at 0.5 µM) was -23.5% (inactive) and the inhibition ([10]; measured here: BGB combination, at 0.5 µM) was -17.2%. It also gave an inhibition ([10]; measured here: BGB combination, at 5 µM) of -7.5%, an inhibition ([10]; measured here: cisplatin combination, at 0.5 µM) of -37.9% and an inhibition ([10]; measured here: cisplatin combination, at 5 µM) of -2.83%. For the same compound, the inhibition ([11]; BGB combination, concentration series, at 5 µM) was -9.82%, the inhibition ([11]; at 0.5 µM) was -20.2% (inactive) and the inhibition ([11]; cisplatin combination, concentration series, at 5 µM) was 4.66%. For the same compound, the inhibition [12] was -13.8% (inactive), the inhibition ([12]; measured here: combo with BGB IC20) was -14.7% and the inhibition ([12]; measured here: combo with cisplatin IC20) was -9.75%. For the same compound, the inhibition ([13]; at 0.5 µM) was -18.3% (inactive), the inhibition ([13]; cisplatin combination, at 0.5 µM) was -2.56% and the inhibition ([13]; cisplatin combination, at 5 µM) was -9.03%. The inhibition ([13]; measured here: BGB IC40 combination 0.05 uM, at 0.05 µM) was 37.2%, the inhibition ([13]; single agent, at 5 µM) was -26.4% and the inhibition ([14]; at 0.5 µM) was -21.5% (inactive). It also gave an inhibition ([14]; cisplatin combo, at 5 µM) of -8.27%, an inhibition ([14]; measured here: BGB IC40 combination, at 0.05 µM) of -18.3% and an inhibition [14, 24] of -40%. For the same compound, the inhibition ([14]; single agent, at 5 µM) was -21%, the inhibition ([15]; at 0.5 µM) was -17.8% (inactive) and the inhibition [15, 22] was -15.9%. For the same compound, the inhibition [15, 23] was -18.8%, the inhibition ([15]; single agent, at 0.05 µM) was 15.9% and the inhibition ([15]; single agent, at 5 µM) was 10.1%.

For `O=c1[nH]c2ccccc2n1C1CCN(CCCC(c2ccc(F)cc2)c2ccc(F)cc2)CC1`, the normalised LDH release [1] was 0.918 and the fold fluorescence [16] was 5.15 [at 108.3 µM] (inactive).

For `C[C@@H]1C[C@@H]([C@H](O)CC2CC(=O)NC(=O)C2)C(=O)[C@@H](C)C1`, the normalised LDH release [1] was 0.469, the outcome [17] was “inactive” and the outcome [18] was “inactive”. The outcome [19] was “inactive”, the outcome [20] was “inactive” and the fold fluorescence [16] was 9.32 [at 177.7 µM] (inactive).
